Data published in PubChem BioAssay AID1159580 (chemical genetic matrix, 2015).
The whole screen tested about 5,500 compounds, of which about 2,000 (36%) were called active. Not shown: some 18% with an inconclusive outcome. No stated cut-off is given here; in the data, active means normalized growth mostly below about 0.91 (no sharp cut-off); inconclusive means no clear call, values can overlap the other calls; inactive means mostly above about 0.92. This is one part of the list.

Test: chemical genetic growth profiling, strain panel (AID 1159580);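 further: tested at 20 µM; growth read once vehicle control cultures reached saturation at 30 °C; 1 = growth at the plate median or of vehicle wells; lower values mean less growth of the strain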
Conditions: growth OD

Measured: normalized growth

Nc1ccc(S(=O)(=O)Nc2ccc(Cl)nn2)cc1
inactive: S. cerevisiae deletion strains, locus YJR043C, strain POL32, active compounds read low 0.991 | S. cerevisiae deletion strains, locus YJR066W, strain TOR1, active compounds read low 0.926 | S. cerevisiae deletion strains, locus YKL009W, strain mrt4, active compounds read low 1.03 | S. cerevisiae deletion strains, locus YKL068W, active compounds read low 0.998 | S. cerevisiae deletion strains, locus YKL085W, strain MDH1 (second series), active compounds read low 0.992 | S. cerevisiae deletion strains, locus YKL085W, strain MDH1, active compounds read low 0.992 | S. cerevisiae deletion strains, locus YKL160W, strain elf1, active compounds read low 0.966 | S. cerevisiae deletion strains, locus YKL190W, strain CNB1, active compounds read low 1.01 | S. cerevisiae deletion strains, locus YKR001C, strain vps1, active compounds read low 0.995 | S. cerevisiae deletion strains, locus YKR026C, strain gcn3, active compounds read low 0.982 | S. cerevisiae deletion strains, locus YKR091W, strain srl3, active compounds read low 0.996 | S. cerevisiae deletion strains, locus YLL001W, strain dnm1, active compounds read low 0.981 | S. cerevisiae deletion strains, locus YLL026W, active compounds read low 0.998 | S. cerevisiae deletion strains, locus YLL041C, strain sdh2, active compounds read low 0.989 | S. cerevisiae deletion strains, locus YLR027C, strain aat2, active compounds read low 0.995 | S. cerevisiae deletion strains, locus YLR039C, strain RIC1, active compounds read low 1.06 | S. cerevisiae deletion strains, locus YLR058C, strain SHM2, active compounds read low 1.01 | S. cerevisiae deletion strains, locus YLR102C, strain apc9, active compounds read low 1 | S. cerevisiae deletion strains, locus YLR113W, strain HOG1, active compounds read low 0.984 | S. cerevisiae deletion strains, locus YLR221C, strain rsa3, active compounds read low 0.991 | S. cerevisiae deletion strains, locus YLR258W, strain gsy2, active compounds read low 0.991 | S. cerevisiae deletion strains, locus YLR262C, strain YPT6 (second series), active compounds read low 0.986 | S. cerevisiae deletion strains, locus YLR262C, strain YPT6, active compounds read low 1.06 | S. cerevisiae deletion strains, locus YLR268W, strain sec22, active compounds read low 1 | S. cerevisiae deletion strains, locus YLR320W, strain mms22, active compounds read low 0.969 | S. cerevisiae deletion strains, locus YLR330W, strain CHS5, active compounds read low 1.01 | S. cerevisiae deletion strains, locus YLR342W, strain FKS1 (second series), active compounds read low 1.05 | S. cerevisiae deletion strains, locus YLR342W, strain FKS1, active compounds read low 0.98 | S. cerevisiae deletion strains, locus YLR357W, strain rsc2, active compounds read low 0.978 | S. cerevisiae deletion strains, locus YLR370C, strain arc18, active compounds read low 0.984 | S. cerevisiae deletion strains, locus YLR371W, strain rom2, active compounds read low 1 | S. cerevisiae deletion strains, locus YLR384C, strain iki3, active compounds read low 0.993 | S. cerevisiae deletion strains, locus YLR418C, strain cdc73, active compounds read low 1.03 | S. cerevisiae deletion strains, locus YML016C, strain PPZ1, active compounds read low 1 | S. cerevisiae deletion strains, locus YML032C, strain rad52, active compounds read low 1.01 | S. cerevisiae deletion strains, locus YML120C, strain ndi1, active compounds read low 0.983 | S. cerevisiae deletion strains, locus YML124C, strain tub3, active compounds read low 1.01 | S. cerevisiae deletion strains, locus YMR058W, strain fet3, active compounds read low 0.987 | S. cerevisiae deletion strains, locus YMR078C, strain ctf18, active compounds read low 1.01 | S. cerevisiae deletion strains, locus YMR125W, strain sto1, active compounds read low 0.984 | S. cerevisiae deletion strains, locus YMR129W, active compounds read low 0.986 | S. cerevisiae deletion strains, locus YMR205C, strain PFK2, active compounds read low 0.97 | S. cerevisiae deletion strains, locus YMR223W, strain ubp8, active compounds read low 1.04 | S. cerevisiae deletion strains, locus YMR231W, strain pep5, active compounds read low 0.987 | S. cerevisiae deletion strains, locus YMR263W, strain SAP30, active compounds read low 0.995 | S. cerevisiae deletion strains, locus YMR307W, strain GAS1, active compounds read low 1.04 | S. cerevisiae deletion strains, locus YNL067W, strain RPL9B, active compounds read low 0.983 | S. cerevisiae deletion strains, locus YNL071W, strain lat1, active compounds read low 0.995 | S. cerevisiae deletion strains, locus YNL183C, strain NPR1, active compounds read low 0.927 | S. cerevisiae deletion strains, locus YNL209W, strain ssb2, active compounds read low 0.999 | S. cerevisiae deletion strains, locus YNL233W, strain BNI4, active compounds read low 0.989 | S. cerevisiae deletion strains, locus YNL248C, strain rpa49, active compounds read low 0.994 | S. cerevisiae deletion strains, locus YNL250W, strain rad50, active compounds read low 1.03 | S. cerevisiae deletion strains, locus YNL271C, strain bni1, active compounds read low 1 | S. cerevisiae deletion strains, locus YNL298W, strain CLA4, active compounds read low 1 | S. cerevisiae deletion strains, locus YNL307C, strain MCK1, active compounds read low 1.01 | S. cerevisiae deletion strains, locus YNL322C, strain KRE1 (second series), active compounds read low 0.976 | S. cerevisiae deletion strains, locus YNR049C, strain mso1, active compounds read low 0.995 | S. cerevisiae deletion strains, locus YNR052C, strain pop2, active compounds read low 1.01 | S. cerevisiae deletion strains, locus YOL006C, strain TOP1, active compounds read low 0.951 | S. cerevisiae deletion strains, locus YOL012C, strain htz1 1.39 | S. cerevisiae deletion strains, locus YOL147C, strain pex11, active compounds read low 1 | S. cerevisiae deletion strains, locus YOR001W, strain rrp6, active compounds read low 0.995 | S. cerevisiae deletion strains, locus YOR061W, strain CKA2, active compounds read low 1 | S. cerevisiae deletion strains, locus YOR069W, strain VPS5, active compounds read low 1.01 | S. cerevisiae deletion strains, locus YOR070C, strain gyp1, active compounds read low 0.991 | S. cerevisiae deletion strains, locus YOR080W, strain dia2, active compounds read low 0.979 | S. cerevisiae deletion strains, locus YOR083W, strain WHI5, active compounds read low 0.96 | S. cerevisiae deletion strains, locus YOR106W, strain vam3, active compounds read low 0.959 | S. cerevisiae deletion strains, locus YOR136W, strain idh2, active compounds read low 0.995 | S. cerevisiae deletion strains, locus YOR144C, strain elg1, active compounds read low 0.995 | S. cerevisiae deletion strains, locus YOR184W, strain ser1, active compounds read low 1.02 | S. cerevisiae deletion strains, locus YOR231W, strain MKK1, active compounds read low 0.991 | S. cerevisiae deletion strains, locus YOR265W, strain rbl2, active compounds read low 0.999 | S. cerevisiae deletion strains, locus YOR270C, strain vph1, active compounds read low 0.994 | S. cerevisiae deletion strains, locus YOR290C, strain snf2, active compounds read low 0.985 | S. cerevisiae deletion strains, locus YOR316C, strain cot1, active compounds read low 0.997 | S. cerevisiae deletion strains, locus YPL051W, strain arl3, active compounds read low 0.98 | S. cerevisiae deletion strains, locus YPL078C, strain atp4, active compounds read low 0.982 | S. cerevisiae deletion strains, locus YPL106C, strain sse1, active compounds read low 0.969 | S. cerevisiae deletion strains, locus YPL240C, strain hsp82, active compounds read low 0.978 | S. cerevisiae deletion strains, locus YPL256C, strain CLN2, active compounds read low 0.962 | S. cerevisiae deletion strains, locus YPR119W, strain clb2, active compounds read low 0.999 | S. cerevisiae deletion strains, locus YPR141C, strain kar3, active compounds read low 0.995 | S. cerevisiae deletion strains, locus YPR163C, strain tif3, active compounds read low 1.01 | S. cerevisiae deletion strains, locus YPR167C, strain met16, active compounds read low 1 | S. cerevisiae deletion strains, strain wtn01, active compounds read low 1.02 | S. cerevisiae strains, strain wild type, active compounds read low 1.01
